According to PubChem BioAssay AID1053124 (Broad Institute, 2014):
Potency and affinity values are given separately. Unmarked numbers belong to inactive results.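 The calls were made as follows: active = cell killing whose fitted half-effect concentration is at most twice the top valid dose tested; inconclusive = flat curve with 30 to 70% killing, or a poor fit; inactive = effect in the rising direction, plus the rest.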

assay: viability loss in A549 lung cells – cell-based, ATP luminescence, cherry-pick, set 2, cytotoxicity control, dose response (AID 1053124); details: ATP luminescence (CellTiter-Glo), 72 h; series mostly up to 26 µM; activity change, negative = cytotoxicity: at the top concentration;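 also: 0% = neutral control wells and -100% = mitoxantrone 10 µM positive control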

SMILES | activity change, negative = cytotoxicity
CCN(CC)CCN1C2=C(C(=O)CC(C)(C)C2)C(c2cccc(F)c2)C2=C1CC(C)(C)CC2=O | -12.3%
COc1ccc(C2C(C#N)=C(N)Oc3cc(O)ccc32)cc1Cl (stereo not given) | -5.72%
CC1CCN(S(=O)(=O)N2CCC(C(=O)NC3CCCC3)CC2)CC1 | -6.82%
CSc1ccc(Cn2c(C)c(C(=O)NCc3cccc(Cl)c3)sc2=O)cc1 | -3.84%
N#Cc1c2ccc(O)cc2n2ccccc12 | -20.3%
COc1cccc(N2CCN(C(=O)C3CCCN(S(=O)(=O)c4cnc[nH]4)C3)CC2)c1 (stereo not given) | -0.022%
Cc1cc(OC(=O)c2ccccc2Cl)ccc1N1C(=O)CCC1=O | -0.659%
COc1ccc(C2CC(c3cccs3)=NN2c2nc(C)c(C(C)=O)s2)cc1OC (stereo not given) | -26.6%
CCOc1ccc(-n2c(SCC(=O)Nc3nccs3)nnc2-c2ccoc2C)cc1 | -10.2%
COc1cc(C(=O)OCC(C)=O)cc(NC(=O)c2ccco2)c1OC | -0.686%
CCOc1ccc(C(=O)c2cc3ccc(O)cc3oc2=O)cc1 | -0.025%
Cc1cc(-c2ccccc2)c2ccc(NC(=O)C(C)(C)C)nc2n1 | -7.08%
Clc1cccc(CN2CCN(Cc3nc(CCc4ccccc4)no3)CC2)c1 | -8.4%
O=C(O)[C@@H]1CCCN1S(=O)(=O)c1cccc(S(=O)(=O)N2CCC[C@H]2C(=O)O)c1 | 2.87%
CN1CCc2c(sc(NC(=O)C3CCCCC3)c2C(N)=O)C1 | 1.99%
C#CCOc1ccc(C2C(C#N)=C(N)Oc3cc(O)ccc32)cc1 (stereo not given) | -2.97%
Cc1ccc2c(c1)-c1c(cnn1CC(=O)Nc1ccccc1N1CCN(C)CC1)CO2 | -16.3%
COC(=O)C1=CN(Cc2ccc(OC)c(OC)c2)C=C(C(=O)OC)C1c1cccc(F)c1 | -8.27%
O=c1[nH]c2ccccc2nc1/C=C/c1ccccc1 | -12.7%
CCOC(=O)c1cc2c(=O)n3ccccc3nc2n(Cc2ccc(Cl)cc2)c1=N | 4.97%

SMILES | activity change, negative = cytotoxicity
CCN1C=C(C(=O)OC)C(c2cccc(OC)c2OC)C(C(=O)OC)=C1 | -4.62%
COc1ccc(CCN=C(N)NS(=O)(=O)c2ccc(F)cc2)cc1 | -7.67%
CSc1ccc(Cn2c(C)c(C(=O)NCCC#N)sc2=O)cc1 | 2.6%
COc1ccc(Br)c(Cn2c(C)c(C(=O)NCc3ccc4c(c3)OCCO4)sc2=O)c1 | -2.12%
NC(=O)c1c(NC(=O)Cc2ccccc2)sc2c1CCN(Cc1ccccc1)C2 | -6.11%
COc1cc(C(c2c(C(=O)O)[nH]c3ccccc23)c2c(C(=O)O)[nH]c3ccccc23)ccc1OCc1ccccc1 | 2.4%
CCC(Sc1nc(N)c(NC(=O)c2ccc(OC)cc2)c(=O)[nH]1)C(=O)O (stereo not given) | -2.92%
CC(=O)NNc1cc(N2CCOCC2)nc(N2CCOCC2)n1 | -2.48%
Cc1cc(=O)oc2cc(OC(=O)c3cncc(Br)c3)ccc12 | -8.82%
CN(C)/C=C/C(=O)c1c(F)cccc1F | 0.6%
COc1ccccc1N1CCN(C2CCC(C)CC2)CC1 (stereo not given) | -4.68%
COCCn1c(=N)c(S(=O)(=O)c2ccc(F)cc2)cc2c(=O)n3ccccc3nc21 | 1.86%
CCC(C)n1c(=N)c(C#N)cc2c(=O)n3cc(C)ccc3nc21 (stereo not given) | 2.88%
COCCNC(=S)N/N=C/c1ccc(-c2ccc([N+](=O)[O-])cc2)o1 | -6.8%
Cc1ccc(-n2nnnc2CNC(=O)C(=O)c2c[nH]c3ccccc23)cc1C | 0.963%
Cc1ccc(S(=O)(=O)c2cc3c(=O)n4ccccc4nc3n(C)c2=N)cc1 | -8.01%
COc1ccccc1NS(=O)(=O)c1cc(NC(=O)CCNC(C)=O)ccc1C | 0.216%
Cc1ccc(-c2nc3ccsc3c(=O)[nH]2)cc1 | -7.83%
CC(=O)c1cc2ccc(O)cc2oc1=O | 2.12%
COCCCOc1cc(NCc2ccccc2)c2ncn(C(C)C)c2c1 | 1.48%
